In PubChem BioAssay (EPA / NIEHS) one finds outcome and AC50 data, which are given here for 12 molecules.

“And” between values parts separate entries of the source, which are not always exact repeats. Identical values can stand only once. More than one record can exist for a structure, and the calls need not agree. The source made the active and inactive calls. Rule for the calls: active = hit-call score of the fitted dose curve at least 0.9, where 1 is the maximum; inactive = score below 0.9.

Read-out in the assay: CD69, CD69 (gene 969)
Nature of the assay: BSK_LPS_CD69: BioMAP Diversity Plus: LPS Assay for CD69 Biomarker Activity (AID 2284303). The settings on record: primary human HUVEC with PBMC. The method, then:
BSK_LPS is a cell-based, multiplexed-readout assay that uses umbilical vein endothelium and peripheral blood mononuclear cells, a human vascular primary cell co-culture, with measurements taken at 24 hours after chemical dosing in a 96-well plate.BSK_LPS_CD69 is an assay component measured in the BSK_LPS assay. It measures CD69 antibody related to regulation of gene expression using ELISA technology.Data from the assay component BSK_LPS_CD69 was analyzed at the endpoint, BSK_LPS_CD69, in the positive analysis fitting direction relative to DMSO as the negative control and baseline of activity. Using a type of binding reporter, gain or loss-of-signal activity can be used to understand protein changes. To generalize the intended target to other relatable targets, this assay endpoint is annotated to the 'cytokine' intended target family, where the subfamily is 'inflammatory factor'.
The levels of cell surface (or secreted, indicated by the prefix "s") biomarker endpoints were measured by ELISA. Overt cytotoxicity to cells in confluent adherent cultures (all systems other than the BT system) was assessed by measuring total protein levels using sulforhodamine B (SRB) staining in parallel cultures at the time of biomarker measurements, indicated as SRB endpoints. For proliferation assays for adherent cell types, individual cell types are cultured at sub-confluence and relative cell numbers quantified by SRB staining at time points optimized for each system (48 h: 3C and CASM3C systems; 72 h: BT and HDF3CGF systems; 96 h: SAg system). SRB was performed by staining cells with 0.1% SRB after fixation with 10% TCA and reading wells at 560 nm.Viability and proliferation of PBMC (T cells) was quantified by Alamar Blue reduction for the SAg and BT systems. For PBMC viability (referred to as PBMC Cytotoxicity within the assay endpoint names), cells were plated (75,000/well in a 96-well plate) and then chemical samples added for 1 h before addition of activators, SEB and TSST-1 (20 ng/mL final concentration each). Cells were incubated for 90 h. Then, Alamar Blue (20 uL/well) (Invitrogen, Cat DAL1100) was added for 6 h, and the plates were read with a fluorescence microplate reader at 546/580 nm (excitation/emission). For PBMC proliferation, cells were plated and activated as above but incubated for only 16 h prior to addition of Alamar Blue. Plates were read after 6 h.
Turning to `CC[N+](CC)(CC(=O)Nc1c(C)cccc1C)Cc1ccccc1` (tested in a mixture with another compound), the outcome was inactive.
As to `CCCCC(CC)COC(=O)C=Cc1ccc(OC)cc1` (stereo not drawn), the half-maximal activity concentration (AC50) was 15.4 µM (active) and 23.4 µM (active).
On to `CN(C)Cc1cc(C(C)(C)C)c(O)c(C(C)(C)C)c1`, for which the AC50 was 20 µM (active) and 23.1 µM (active).
On the same count and under the same terms, next, `OC(C(F)(F)F)(C(F)(F)F)C(O)(C(F)(F)F)C(F)(F)F`: 12.9 µM (active) and 9.36 µM (active).
For `C1CN(CCOCCN2CCOCC2)CCO1`, the outcome was inactive.
Consider `O=[N+]([O-])c1cc(S(=O)(=O)Nc2ccccc2)ccc1Nc1ccccc1`, for which the AC50 was 13.2 µM (active) and 10.7 µM (active).
With `COc1ccccc1Oc1c(NS(=O)(=O)c2ccc(C(C)(C)C)cc2)nc(-c2ncccn2)nc1OCCO`, the outcome was inactive.
Consider `CC(C)C1OCCN1CCOC(=O)NCCCCCCNC(=O)OCCN1CCOC1C(C)C` (stereo not drawn), for which the result was inactive.
On to `CCC[Si](OC(C)=O)(OC(C)=O)OC(C)=O`, for which the result was inactive and the AC50 was 327 nM (active).
With `Cc1c(C(N)=O)cc([N+](=O)[O-])cc1[N+](=O)[O-]`, the result was inactive.
On to `COc1cc(CNC(=O)CCCC/C=C/C(C)C)ccc1O`, for which the outcome was inactive.
In the case of `COc1ccc(C(=O)c2ccccc2O)c(O)c1`, the result was inactive.
